Assay outcomes: PubChem BioAssay, several laboratories
Compounds with a hit are over-represented: about 1.2% of the library has one in this group of screens.
SRC2 inh = inhibits human steroid receptor coactivator 2; HEK293 GAL4-SRC2 luciferase reporter, luminescence; inhibition, % at 9 µM; 370,000 tested, 0.17% active; AID 651957;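 active means inhibition above the mean inhibition of all tested compounds plus 3 SD, set per campaign, cut at about 52% in these data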
Target sequence (Q15596 whole entry, looked up, the tested form may be a part): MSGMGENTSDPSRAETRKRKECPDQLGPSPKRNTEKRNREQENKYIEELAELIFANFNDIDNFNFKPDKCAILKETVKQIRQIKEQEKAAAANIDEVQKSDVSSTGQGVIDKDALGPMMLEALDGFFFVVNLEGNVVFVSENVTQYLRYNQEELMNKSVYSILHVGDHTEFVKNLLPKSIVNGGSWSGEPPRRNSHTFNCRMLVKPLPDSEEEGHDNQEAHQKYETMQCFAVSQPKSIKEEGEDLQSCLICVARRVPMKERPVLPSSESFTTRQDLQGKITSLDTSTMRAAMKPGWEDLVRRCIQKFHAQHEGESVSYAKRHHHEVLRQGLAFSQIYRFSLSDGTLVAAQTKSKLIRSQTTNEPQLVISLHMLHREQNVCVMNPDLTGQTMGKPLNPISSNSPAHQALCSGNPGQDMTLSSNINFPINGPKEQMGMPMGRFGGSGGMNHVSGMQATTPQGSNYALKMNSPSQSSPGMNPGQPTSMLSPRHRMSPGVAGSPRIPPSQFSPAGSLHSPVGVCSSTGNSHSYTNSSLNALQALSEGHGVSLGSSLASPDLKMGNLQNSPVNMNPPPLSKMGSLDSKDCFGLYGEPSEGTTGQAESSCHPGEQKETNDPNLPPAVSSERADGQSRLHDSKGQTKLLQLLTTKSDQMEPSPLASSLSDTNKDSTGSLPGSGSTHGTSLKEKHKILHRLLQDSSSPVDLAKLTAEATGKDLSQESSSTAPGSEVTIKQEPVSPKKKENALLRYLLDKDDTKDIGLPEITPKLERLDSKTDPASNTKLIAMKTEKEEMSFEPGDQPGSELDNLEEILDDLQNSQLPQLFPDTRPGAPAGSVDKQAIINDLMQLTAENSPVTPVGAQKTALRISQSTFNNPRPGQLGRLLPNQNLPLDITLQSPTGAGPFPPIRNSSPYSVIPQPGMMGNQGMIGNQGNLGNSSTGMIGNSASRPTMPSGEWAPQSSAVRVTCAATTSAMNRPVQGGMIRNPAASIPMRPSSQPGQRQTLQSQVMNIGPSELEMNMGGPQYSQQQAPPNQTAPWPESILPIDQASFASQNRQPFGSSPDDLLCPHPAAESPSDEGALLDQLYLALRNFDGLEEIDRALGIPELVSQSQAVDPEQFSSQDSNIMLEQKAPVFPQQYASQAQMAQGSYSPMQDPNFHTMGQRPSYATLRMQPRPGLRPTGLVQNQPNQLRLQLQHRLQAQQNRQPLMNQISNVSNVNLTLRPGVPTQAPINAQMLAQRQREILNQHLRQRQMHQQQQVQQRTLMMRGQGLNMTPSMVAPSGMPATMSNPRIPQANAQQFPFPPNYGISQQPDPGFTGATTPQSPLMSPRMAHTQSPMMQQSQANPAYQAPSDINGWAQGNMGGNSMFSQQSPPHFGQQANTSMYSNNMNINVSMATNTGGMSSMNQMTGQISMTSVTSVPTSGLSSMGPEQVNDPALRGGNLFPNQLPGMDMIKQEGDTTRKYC
LMP1 NFkB inh = inhibitors of Epstein-Barr LMP1-induced NF-kappaB reporter | LMP1-induced NF-kappaB luciferase reporter cells, luminescence | inhibition, % at 12.5 µM | 350,000 tested, 0.69% active | AID 504558; in the data active means inhibition above about 41%; inconclusive means no clear call, values can overlap the other calls
SRC1 inh = inhibits human SRC1 coactivator. inhibition, % at 3.6 µM. Q15788. HEK293 GAL4-SRC1 luciferase reporter, luminescence. 360,000 tested, 0.12% active;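 active means inhibition above the campaign mean plus 3 SD, with each screening campaign given its own cutoff, cut at about 60% in these data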
NCOA3 inh = inhibits human SRC3 coactivator. Q9Y6Q9. HEK293 GAL4-SRC3 luciferase reporter, luminescence. inhibition, % at 3.6 µM. 360,000 tested, 0.17% active. AID 588352;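 active means inhibition above a per-campaign cutoff, the mean of all compounds plus 3 SD, cut at about 60% in these data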;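 further: higher means less SRC3-driven luciferase light from the GAL4 reporter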
NR5A2 inv ag = inverse agonists of human LRH-1 (NR5A2) | 360,000 tested, 0.13% active | inhibition, % at 3.6 µM | HEK293T StAR-luciferase reporter, LRH-1 transfected, 24 h | O00482;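 active means inhibition above the mean inhibition of all tested compounds plus 3 SD, cut at about 73% in these data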
Shn3 inh set2 = Schnurri-3 reporter inhibition in Clone20 osteoblasts; Clone20 osteoblast Shn3 3'UTR firefly luciferase, 24 h; inhibition, % at 12.5 µM; 360,000 tested, 0.52% active;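 active means mean inhibition of at least 75% with every replicate also reaching 75%; inconclusive means mean inhibition at least 75% but some replicate below; inactive means mean inhibition below 75%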
Numbers stand for hits; . = inactive; ? = inconclusive; / = not tested or not shown.

SMILES | SRC2 inh | LMP1 NFkB inh | SRC1 inh | NCOA3 inh | NR5A2 inv ag | Shn3 inh set2
COC(=O)[C@]12C[C@H](CC(=O)NCc3ccccc3)C(=O)N(Cc3ccccc3)C1=C[C@H](C1CCCC1)O[C@@H]2C | . | / | / | / | / | /
CCOC(=O)c1sc2nc(C)nc(NCc3ccccc3)c2c1C | . | 52 | . | . | . | .
Cc1cc(Nc2cccc(Cl)c2)nc(NCc2ccccc2)n1 | . | . | . | . | . | 87
O=C(CN1CCN(S(=O)(=O)c2ccc(F)cc2)CC1)Nc1cccc(C(F)(F)F)c1 | . | 74 | . | . | . | .
CC1=NNC(=O)/C1=C\c1cn(-c2ccccc2)nc1-c1ccccc1 | . | . | . | . | . | 97
O=C(NC1CCCCN(Cc2ccc(OC(F)(F)F)cc2)C1=O)c1ccc(F)c(F)c1 (stereo unspecified) | . | / | / | / | / | /
CCc1ccn2cc(-c3cc(-c4ccccc4)no3)nc2c1 | 73.7 | 70.1 | . | . | . | .
COc1ccc(C(=O)OCCN2CCN(C3CN(Cc4cn(Cc5cccc(C)c5)nn4)S(=O)(=O)C3)CC2)cc1OC (stereo unspecified) | . | / | / | / | / | /
CCOC(=O)C1=C(C(=O)OCC)C2N(Cc3ccc(Br)cc3)c3ccccc3[C@@]23C[C@@H](C(=O)OC)N(S(=O)(=O)c2ccc(F)cc2)C3=N1 (stereo partly specified) | . | / | / | / | / | /
O=C(NC1CCCCC1)C(c1ccc(F)cc1)N(CCCN1CCOCC1)C(=O)c1ccc(CN2CCOCC2)o1 (stereo unspecified) | . | . | 93 | . | . | .
COc1ccc(OC)c(NC2c3ncccc3C(=O)N2Cc2ccco2)c1 (stereo unspecified) | . | . | . | . | . | .
Cc1ccc(C(C)C)c(OCc2ccc(C(=O)N/N=C/c3ccc(O)c(O)c3)cc2)c1 | . | . | . | . | . | .
O=C(NOCc1ccccc1)c1ccccc1 | . | . | . | . | . | .
O=C1CCC(C(=O)N2CCCCCC2)CN1CCc1ccc(Cl)cc1 (stereo unspecified) | . | 68.8 | . | . | . | .
COc1ccc(NC(=O)c2ccc(-c3ccccc3)cc2)cc1S(=O)(=O)N1CCOCC1 | . | 51.4 | . | . | . | .
COC(=O)Cc1nnn2c1[C@@H](C)[C@@H](c1ccccc1Br)OC[C@H](C)C2 | . | / | / | / | / | /
CCc1ccccc1N(CC(=O)NCc1ccco1)C(=O)c1snc(C(N)=O)c1N | . | 55 | . | . | . | .
COC(=O)CCSc1nc(N2CCOCC2)c2c(c1C#N)CC(C)(C)OC2 | . | . | . | . | . | .
COc1ccc(-n2cc(COC(=O)NCCc3c[nH]c4ccccc34)nn2)cc1 | . | / | / | / | / | /
C=CC[C@]12C[C@@]3(O[C@H](c4ccc(C(F)(F)F)cc4)N=C3C[C@H](c3ccc(OC)cc3)[C@H]1C)N(Cc1ccncc1)C2=O | . | / | / | / | / | /
O=C(c1ccc(F)cc1)N1CCC(C(=O)N2CCN(c3ncccn3)CC2)CC1 | . | . | . | . | . | .
O=C(CCc1ccc(F)c(F)c1)NC1CCCN(Cc2ccc(Cl)cc2)C1 (stereo unspecified) | . | 79.9 | . | . | . | .
COC(=O)[C@]12C[C@H](CC(=O)N3CCC(c4ccccc4)CC3)C(=O)N(Cc3cccc4ccccc34)C1=C[C@H](COCc1ccccc1)O[C@@H]2C | . | / | / | / | / | /
O=C1C=CC(O)(c2cc(=O)c3c(O)cc(O)cc3o2)C=C1 | . | . | . | . | . | 97
O=C(NOCc1ccccc1)c1ccc(Cl)cc1Cl | . | 46 | . | . | . | .
SMILES | SRC2 inh | LMP1 NFkB inh | SRC1 inh | NCOA3 inh | NR5A2 inv ag | Shn3 inh set2
O=C(CCCN1C(=O)/C(=C/c2ccccc2Cl)SC1=S)NNC(=O)c1ccc(Cl)cc1 | 58 | . | . | . | . | .
COc1cccc(C(=O)OCC(=O)NC23CC4CC(CC(C4)C2)C3)c1 | . | . | . | . | . | .
CC(C)CC(N)c1csc(NC(=O)Nc2ccccc2Cc2ccccc2)n1 (stereo unspecified) | . | / | . | . | . | .
CCOC(=O)C1=C(O)/C(=C/c2ccc(CNC(=O)C(=O)Nc3ccc(C)cc3)o2)N=C1C | . | 77 | . | . | . | .
Cc1cc(NS(=O)(=O)C2CCN(C(=O)Cc3ccc(Cl)c(Cl)c3)CC2)no1 | . | / | / | / | / | /
C=CC[n+]1ccc(/C=C2\C=Cc3cc(C)ccc3N2CC)c2ccccc21 | / | 56.5 | . | 72.8 | 86.0 | .
COc1ccc(OCC(O)Cn2c(=N)n(Cc3ccccc3)c3ccccc32)cc1 (stereo unspecified) | . | . | . | . | . | .
Cc1[nH]nc2c1C(c1ccc(Br)cc1)N(Cc1ccccc1)C2=O (stereo unspecified) | . | / | / | / | / | /
COC(=O)[C@]12C[C@H](CC(=O)N3CCSCC3)C(=O)N(Cc3ccc4c(c3)OCO4)C1=C[C@H](C(C)C)O[C@@H]2C1CC1 | . | / | / | / | / | /
COc1cc(/C=N\NC(=O)CNC(=O)C2COc3ccccc3O2)ccc1O (stereo unspecified) | . | . | . | . | . | .
COC(=O)[C@]12C[C@H](CC(=O)NCc3cccs3)C(=O)N(CCC3=CCCCC3)C1=C[C@H](C(C)C)O[C@@H]2C1CC1 | . | / | / | / | / | /
CCCCCCCCN1C(=O)[C@@H](CC(=O)N2CCSCC2)C[C@@]2(C(=O)OC)C1=C[C@H](C(C)C)O[C@@H]2C1CC1 | . | / | / | / | / | /
O=C(Nc1nc2ncccn2c1-c1ccccc1)c1ccc(F)cc1 | . | / | / | / | / | /
Cc1ccn2c(Nc3ccccc3)c(-c3ccccn3)nc2c1 | . | 58.9 | . | . | . | .
CCCCCCCOC(=O)C[N+](C)(C)CCOC1CC2CCC1(C)C2(C)C (stereo unspecified) | . | . | . | . | . | 85.4
CC(=NNC(=S)N1CC2CCC(CC2)C1)c1ccccn1 | . | . | . | . | . | 86
O=C(/C=C/c1ccccc1F)c1cccc([N+](=O)[O-])c1 | . | 45 | . | . | . | .
COc1cc(C#Cc2c(-c3cncn3C)n(C)c3ccc(-c4ccc(OC)nc4)cc23)cc(OC)c1 | . | . | . | . | . | 94
CCN(CC(=O)NCc1ccc(F)cc1)CC(=O)Nc1cc(S(=O)(=O)N(C)C)ccc1C | . | 44 | . | . | . | .
CCN1C(=O)[C@H]2[C@@H](c3ccc(-c4ccc(OC)cc4)cc3)N3CCC[C@@]3(C(=O)OC)[C@H]2C1=O | . | . | . | . | . | 89.8
COC(=O)[C@]12C[C@H](CC(=O)NCc3ccc(OC)c(OC)c3)C(=O)N(Cc3ccc4c(c3)OCO4)C1=C[C@H](C(C)C)O[C@@H]2C1CC1 | . | / | / | / | / | /
CC(=NNC(=S)N1CCCCCC1)c1cccc2cccnc12 | . | 52 | . | . | . | ?
O=C(/C=C/c1cccnc1)c1ccc([N+](=O)[O-])cc1 | . | . | . | . | . | .
Cc1ccc(OCC(=O)NNC(=S)NC(=O)C2CCCCC2)c(C)c1 | / | 45 | . | . | . | .
CCCCCCCn1c2c(c(=N)c3ccccc31)CCC2 | . | . | . | 64 | 79 | 97
CN=c1scc(-c2ccc([N+](=O)[O-])cc2)n1/N=C/c1ccco1 | . | . | . | . | . | .
